Test results taken from PubChem BioAssay (NCI).
The panel holds about 83,000 compounds, 20% with a hit somewhere; the sample as a whole holds those more often.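 Note: values are percent growth. 100 is the growth of untreated cells, values between 100 and 0 indicate rising inhibition; between -100 and 0 indicates cell death.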 A number with no mark means an inactive call. Active and inactive are the calls of the source. How the source made its calls: active means growth percent below 10; inactive means the rest.

Columns and labels:
Assay in all cases: NCI-60 one-dose screen, 48 h (100 = growth as untreated, 0 = no growth, -100 = all killed)
Details in all cases: 10 µM unless noted
HCT-15 colon = test system: HCT-15 colon
HT29 colon = test system: HT29 colon
SNB-75 CNS = test system: SNB-75 CNS
SNB-19 CNS = test system: SNB-19 CNS
U251 CNS = test system: U251 CNS
PC-3 prostate = test system: PC-3 prostate
SK-MEL-5 melanoma = test system: SK-MEL-5 melanoma
UACC-62 melanoma = test system: UACC-62 melanoma
LOX IMVI melanoma = test system: LOX IMVI melanoma
SK-MEL-28 melanoma = test system: SK-MEL-28 melanoma

SMILES | growth (HCT-15 colon) | growth (HT29 colon) | growth (SNB-75 CNS) | growth (SNB-19 CNS) | growth (U251 CNS) | growth (PC-3 prostate) | growth (SK-MEL-5 melanoma) | growth (UACC-62 melanoma) | growth (LOX IMVI melanoma) | growth (SK-MEL-28 melanoma)
CCOC(=O)C1=C(C(=O)OCC)N(c2cc(OC)c(OC)c(OC)c2)C(N)=C(C#N)C1c1cc(=O)[nH]c2ccccc12 (stereo not given) | 106% | 112% | 83% | 98.4% | 98.7% | 123% | 95.9% | 88.6% | 93.7% | 114%
CS(=O)(=O)c1ccc(C(=O)N/N=C/c2ccccc2Cl)cc1 | 102% | 104% | 84.9% | 95.1% | 90.3% | 99% | 111% | 98.5% | 99.9% | 103%
CCN(CC)c1ccc(/C=C2/NC(=O)NC2=O)cc1 | 36.6% | 16.5% | 59.1% | 61.1% | 44.7% | 65.8% | -7.83% (active) | 11.7% | 46.4% | 66.6%
N/C(=N\OC(=O)c1ccccc1)C(Cc1ccccc1)C(=O)NOC(=O)c1ccccc1 (stereo not given) | 33.2% | 85.7% | 4.73% (active) | 56.8% | -71% (active) | 43% | 72.2% | 71.2% | -81.2% (active) | 89.6%
CC1=CCC2C1CC=C(C)C(CC[C@H]1[C@@](C)(O)CCC3OC(C)(C)[C@H](OC(=O)c4ccccc4)CC[C@@]31C)C2(C)C (stereo not given in full) | 81.9% | 76.6% | 75.9% | 105% | 61.2% | 26.2% | 79.9% | 67.4% | 67% | 109%
C=C1C(=O)O[C@H]2[C@H]1CC/C(COC(=O)N[C@@H](Cc1c[nH]c3ccccc13)C(=O)OC)=C\CC[C@@]1(C)O[C@@H]21 | -12.1% (active) | -29.5% (active) | 68.7% | 66.8% | 25.3% | 33.3% | 21.8% | 27.8% | -38.5% (active) | 6.71% (active)
NC(N)=N/N=C/c1cccc(Cl)c1Cl | 82.7% | 24% | 63.8% | 85.8% | 73.3% | 89.2% | 85.6% | 90.5% | 76.4% | 99.2%
CCSCC1CC(O)(c2ccccc2)C(c2ccccc2)C(c2ccc(F)cc2)O1 (stereo not given) | 3.78% (active) | -18.7% (active) | -14% (active) | 8.78% (active) | -11.8% (active) | -21.1% (active) | -84.2% (active) | -44.4% (active) | -64.5% (active) | -39.4% (active)
Cc1ccc([C@H]2c3[nH]c4ccccc4c3C[C@H]3C(=O)N(CCCCCCC(=O)NO)CC(=O)N23)cc1 | 102% | 37.2% | -7.38% (active) | 52.5% | 50.7% | 44.3% | 37.4% | 24.1% | -37.2% (active) | 37.5%
CC(CN1CCN(CC(C)Nc2ccnc3cc(Cl)ccc23)CC1)Nc1ccnc2cc(Cl)ccc12 (stereo not given) | -1.75% (active) | -19.7% (active) | -26.8% (active) | 31.6% | 0.467% (active) | 26.2% | -97.6% (active) | -62.7% (active) | -86.1% (active) | -91.4% (active)
CN1C2CCC1/C(=C\c1ccc(F)cc1)C(=O)/C2=C/c1ccc(F)cc1 | 38.7% | 15.5% | 59.6% | 55.7% | 16.2% | 34.5% | 40.1% | 26.4% | 28.2% | 73%
COc1ccccc1CNCCCN1C(=O)c2ccc3c4c(ccc(c24)C1=O)C(=O)N(CCCCNCCCN)C3=O | 74.6% | -20.1% (active) | 53.9% | -70.3% (active) | -84.3% (active) | 43.7% | -97.1% (active) | -68.7% (active) | -10% (active) | -19.4% (active)
